The record followed here is PubChem BioAssay (NCATS).

Structures are written as SMILES. Results filed as inconclusive are left out. Where a call stands in place of a potency, no number is given. The source made the active and inactive calls. Calls come from the whole dose curve; as a rule, active = well fitted inhibition curve with a large enough effect; inconclusive = small, poorly fitted or top-dose-only effect; inactive = flat fitted curve, though single readings scatter.

In the experiment the test system is ATS189. Put plainly: qHTS profiling for inhibitors of Plasmodium falciparum proliferation (AID 504749). Note: nearly all actives have a fitted effect of over 60% in size. Conditions: P. falciparum in erythrocytes, SYBR Green DNA, 72 h; series mostly up to 28.7 µM. The method, boiled down:
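Readout was DNA-dye fluorescence from lysed cultures, ex 485/em 535 nm. Parasitized red cells had grown 72 h with compound; data scaled between 0.29 uM artemisinin and DMSO wells and corrected using vehicle-only plates.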
Consider `[O-][n+]1cccc(CO)c1`, for which the Potency entry was “inactive”.
The value for `Cc1cccc(C)c1NC(=O)CN(CC(=O)O)CC(=O)O` was “inactive”; that for `O=C(O)[C@@H]1CSCN1` was “inactive”.
As to `COc1cc2[nH]c(=O)[nH]c(=O)c2cc1OC`, the Potency entry was “inactive”.
As for `N[C@@H](CSCCCO)C(=O)O`, the Potency result was “inactive”.
The entry for `O=c1[nH]c(=O)c2[nH]c(=O)[nH]c2[nH]1` is “inactive”; for `CCCCCCCCCCCCCCCCCCOCC(O)CO` (stereo unspecified) it is “inactive”.
With `O=C(O)c1ccccc1-c1ccc(C(F)(F)F)cc1`, the Potency entry was “inactive”.
The value for `C[C@](N)(Cc1ccc(O)cc1)C(=O)O` was “inactive”; that for `O=C1OC(OC(=O)c2cccnc2Nc2cccc(C(F)(F)F)c2)c2ccccc21` (stereo unspecified) was “inactive”; that for `Nc1ccc(S(=O)(=O)Nc2ccccc2)cc1` was “inactive”.
The value for `NC(=O)NNc1ccccc1` was “inactive”.
The entry for `CC1(C)[C@@H]2CC[C@@]1(C)C(=O)C2` is “inactive”; for `CCC(=O)Nc1ccc(O)cc1` it is “inactive”.
For the compound `CC1(C)CO[C@@H](CC(=O)O)CN1`, the Potency entry was “inactive”.
The entry for `CCCCc1ncc(/C=C(\Cc2cccs2)C(=O)O)n1Cc1ccc(C(=O)O)cc1` is “inactive”; for `NCCNCCNCCNCCN` it is “inactive”; for `CCN(CC)CCSC(=O)C(c1ccccc1)c1ccccc1` it is “inactive”.
The value for `C=Cc1c(C)c2cc3[nH]c(cc4nc(cc5nc(cc1[nH]2)C(C)=C5CCC(=O)O)C(CCC(=O)O)=C4C)c(C)c3C=C` was “inactive”.
The entry for `NCC(=O)CCC(=O)O` is “inactive”.
With `COc1cc(C(=O)N2CCOCC2)cc(OC)c1OC`, the Potency entry was “inactive”.
The value for `Cc1cccc(Nc2cc(Cl)nc(SCC(=O)O)n2)c1C` was “inactive”; that for `O=C(O)COc1nn(Cc2ccccc2)c2ccccc12` was “inactive”.
The entry for `CC(=O)NC(Cc1ccccc1)C(=O)O` (stereo unspecified) is “inactive”; for `Cc1cc(CC(=O)O)n(C)c1C(=O)c1ccc(Cl)cc1` it is “inactive”.
Turning to `CCCOC(=O)c1ccccc1`, the Potency result was “inactive”.
The entry for `CCCCC(CC)COC(=O)c1ccccc1O` (stereo unspecified) is “inactive”; for `Oc1cccc(O)c1` it is “inactive”; for `CC(=O)CCC(=O)O` it is “inactive”.
The value for `COc1cc(C)c(Cc2cnc(N)nc2N)cc1OC` was “inactive”.
For `CCN(CC)CCNC(=O)c1cc(Cl)c(N)cc1OC`, the Potency result was “inactive”.
The entry for `CCCn1cnc2c1c(=O)n(CCCCC(C)=O)c(=O)n2C` is “inactive”; for `O=C1c2c(O)cccc2Cc2cccc(O)c21` it is “inactive”.
With `Cc1ncc(COP(=O)(O)O)c(C=O)c1O`, the Potency result was “inactive”.
The entry for `O=c1cc(CO)occ1O` is “inactive”; for `COc1ccc2c(c1)C(=O)N(CCc1ccc(S(=O)(=O)NC(=O)NC3CCCCC3)cc1)C(=O)C2(C)C` it is “inactive”.
